From ChEMBL document CHEMBL1157539, “Thousands of chemical starting points for antimalarial lead identification” (Nature, 2010) come the findings set out here.

Each structure is given as a SMILES string.

This assay has as its system HepG2. In words: GSK_TCMDC: Percent inhibition of human HepG2 cell line. Test compounds present at 10uM. It is filed as functional.
By Inhibition is commonly meant the change of the read-out against control, counted positive when it falls. The compound `Cc1cc(N2CCC(NS(=O)(=O)c3ccccc3)CC2)nc(Nc2cccc(C#N)c2)n1.O=C(O)C(F)(F)F` returned an Inhibition of 52%.

Compound `COc1ccc(Oc2ccc(-c3c(O)cc(C)nc3C)cc2)cc1` returned an Inhibition of 0%.

On to `Cl.O=C(NC1CCN(CC2(c3ccc(Cl)cc3)CCCCC2)CC1)c1cc[nH]n1`, for which the Inhibition came to 0%.

In the case of `CCn1c(-c2nonc2N)nc2cnc(Oc3cccc(NC(=O)c4ccc(OCCN5CCCC5)cc4)c3)cc21`, the Inhibition was determined as 25%.

`O=C(CCCCCNC(=O)c1ccc(O)c(-c2ccc(Cl)c(Cl)c2)c1)NCCN1CCCCC1` showed an Inhibition of 0%.

Compound `CN1CCC(Oc2ccc(CN3CC[C@H](NC(=O)c4ccc(Cl)c(Cl)c4)C3)c3ccccc23)C1.O=C(O)C(F)(F)F` (stereo not given in full) came in with an Inhibition of 52%.

As for `OC(COCc1ccc(-c2ccccc2)cc1)CN1CCCCC1` (stereo not given), the Inhibition is recorded as 13%.

Take `O=C(Nc1ccc([N+](=O)[O-])cc1)c1nn(-c2ccccc2)cc1/N=C/c1cccc(O)c1`: the Inhibition is on record as 10%.

As to `COc1cc(OC)cc(C(=O)N2CCOC(CCN3CCC(c4ccccc4)CC3)(c3ccc(Cl)c(Cl)c3)C2)c1` (stereo not given), the Inhibition amounted to 13%.

Compound `Cc1cccc2nc(-c3ccc(-c4cccc(C(=O)NCCN5CCCC5)c4)s3)[nH]c12` yielded an Inhibition of 22%.

In turn, `CCOc1cc(C)ccc1N1CCN(CCN2CCC(NC(=O)c3ccc(-c4ccc(C#N)cc4)cc3)CC2)CC1` registered an Inhibition of 9%.

The compound `COc1ccccc1N1CCN(CCCCNC(=O)c2ccc(NC(=O)c3cc(Cl)cc(Cl)c3)cc2)CC1` yielded an Inhibition of 9%.

`Cl.O=C(Nc1ccc(C(=O)Nc2ccc(C3=NCCN3)cc2)cc1)Nc1ccc(C2=NCCN2)cc1` yielded an Inhibition of 0%.

`COc1ccc(-c2ccc3c(-c4cccc(S(C)(=O)=O)c4)cnc(N)c3c2)cc1`: the Inhibition was 41%.

For `O=C(Cc1c[nH]cn1)Nc1cccc(-c2cccc(-c3nc4cc(F)ccc4[nH]3)c2)c1`, the Inhibition is 21%.

As for `CCCCCCn1c(Sc2ccc(C#N)c([N+](=O)[O-])c2)nnc1-c1cccs1`, the Inhibition was 26%.

`Cl.O=C(Oc1ccc(C2CNCCc3c2cc(OC(=O)c2ccc(O)cc2)c(OC(=O)c2ccc(O)cc2)c3Cl)cc1)c1ccc(O)cc1` (stereo not given) registered an Inhibition of 0%.

In turn, `CCN1CCN(Cc2ccc(NC(=O)c3cc4ccc5cccnc5c4[nH]3)cc2)CC1` returned an Inhibition of 0%.

In turn, `CC(C)CN1CCCN(Cc2cccc(NC(=O)c3ccc(-c4ccccc4)cc3)c2)CC1.O=C(O)C(F)(F)F` returned an Inhibition of 30%.

Turning to `COc1ccc2[nH]ccc(=NN=Cc3cccc(C)n3)c2c1`, the Inhibition was 16%.

As to `CC(=O)c1ccccc1C(=O)N1CCOc2ccc(C(O)C(c3ccccc3)c3ccccc3)cc2C1` (stereo not given), the Inhibition turned out to be 10%.

For the compound `CC=CC1CCNC(C(O)c2ccnc3ccc(OC)cc23)C1` (stereo not given), the Inhibition is on record as 0%.

With `COc1cccc(-c2cccc(-c3ccc(NC(=O)c4ccc([N+](=O)[O-])o4)cc3)n2)c1`, the Inhibition is recorded as 98%.

In turn, `O=C(Nc1ccc(-c2cccc(-c3nc4cc(F)ccc4[nH]3)c2)cc1)Nc1ccc(F)c(F)c1F` gave an Inhibition of 70%.

`CCn1cc(CN2CCCC(C(=O)Nc3ccc(-c4nc5ccccc5[nH]4)cc3)C2)cn1` (stereo not given) returned an Inhibition of 8%.

Take `Cc1cc(NCC(c2ccccc2)c2ccccc2)nc(NCc2ccc(C(F)(F)F)cc2)n1`: the Inhibition was determined as 29%.

Turning to `O=C(/C=C/c1ccc(Cl)c(Cl)c1)NCCCCN1CCCN(C(=O)Nc2ccc(C(F)(F)F)cc2)CC1`, the Inhibition is listed as 35%.

For the compound `COc1ccc2nc(C)cc(NCc3ccc4ccccc4c3)c2c1.Cl`, the Inhibition worked out at 21%.

`c1ccc(COc2ccc(COc3ccc(Cn4ccnc4)cc3)cc2)cc1` displayed an Inhibition of 9%.

As to `COc1ccc2oc(=O)c(C#N)c(O)c2c1`, the Inhibition is recorded as 0%.
